Bioassay records from PubChem.
SMARCA2 act: increases SMARCA2 function in MMTV reporter cells | activation, % at 9.1 µM | 370,000 compounds, 1% hits | AID 652017 | MG213 cells, MMTV-luciferase reporter, dexamethasone, overnight; in the data active = activation above about 7.8%;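 also: 0% = vehicle wells and 100% = reference activator wells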
PG9 Ab binder: small molecules binding HIV-1 gp120 antibody PG9; inhibition, % at 6.7 µM; 360,000 compounds, 0.43% hits; TR-FRET gp120-PG9 antibody binding; in the data active = inhibition above about 8.5%
HSF1 inh: HSF1 inhibition; NIH3T3-HGL HSE-luciferase, MG132-induced, luminescence 8 h; stronger effect = lower value; activity change, negative = inhibition, % at 7.5 µM (by protocol); 300,000 compounds, 0.77% hits;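 active = more than half of replicate wells show activity change below -50%, luminescence cut by over half; inconclusive = some wells, but at most half, below -50%; inactive = no replicate well below -50%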;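 also: luciferase reports HSF-1 transcriptional activity via heat shock element; 0% = median of DMSO wells and -100% = zero luminescence signal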
HSP90 refold inh: blocks HSP90-mediated luciferase refolding in reticulocyte lysate; Rabbit reticulocyte lysate, luciferase refolding luminescence, 3 h; inhibition, % at 5.6 µM; 290,000 compounds, 0.91% hits; AID 1789;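 active = inhibition above the screen-wide mean plus 3 SD, computed separately per campaign, cut at about 16% in these data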;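 also: 0% = DMSO wells and 100% = 60 µM geldanamycin wells; inhibitors lower the luminescence because luciferase stays unfolded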
AI-2 QS mod: modulates the Vibrio harveyi AI-2 quorum sensing system; activity change, % at 7.5 µM; 300,000 compounds, 0.4% hits; Vibrio harveyi JMH597 AI-2 luminescence/OD600 ratio, 9 h; stronger effect = lower value; strain lacks LuxN and CqsS sensors; 0 = neutral-control median; in the data active = activity change below about -75%, passing the limit was not always enough; inconclusive = no clear call, values can overlap the other calls;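 also: luminescence divided by OD600 gain over 9 h not by final OD600 alone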
GAA850 FXN act: increases GAA850 frataxin promoter reporter activity. HEK293 lucGAA850 FXN promoter luciferase reporter, 24 h; percent of 10 µM SAHA response. activation, % at 6 µM. 360,000 compounds, 0.56% hits. AID 540364;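 active = activation above the average of all compounds screened plus 3 SD, cutoff fixed separately per campaign, cut at about 7.5% in these data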;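 also: 0% = DMSO wells and 100% = 10 µM SAHA wells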
JMH597 growth rt: retest: inhibitors of Vibrio harveyi JMH597 growth | 750 compounds, 1% hits | growth inhibition, % at 7.5 µM | OD600 absorbance, 9 h; lacks LuxN and CqsS sensors | shares compounds with AI-2 QS mod | AID 2726;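 active = every replicate shows growth inhibition above 50%; inconclusive = at least half, but not all, replicates pass that cutoff; inactive = fewer than half of replicates pass it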
BB721 lum counter: retest counter-screen: luminescence loss in constitutive-on quorum sensing strain BB721; shares compounds with AI-2 QS mod; Vibrio harveyi BB721 luminescence, 9 h; inhibition, % at 7.5 µM; 750 compounds, 95% hits;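 active = inhibition above about 80% in every replicate, not just on average, limit read from the data; inconclusive = at least half of replicates past the limit, but not all; inactive = fewer than half of replicates past the limit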
BB721 growth: retest: inhibitors of Vibrio harveyi BB721 growth. shares compounds with AI-2 QS mod. OD600 absorbance, 9 h. growth inhibition, % at 7.5 µM. 750 compounds, 3% hits. AID 2728;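 active = every replicate shows growth inhibition above 50%; inconclusive = at least half but not all replicates above 50% inhibition; inactive = under half of replicates above 50% inhibition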
AI-2 QS JMH597: Vibrio harveyi AI-2 signaling luminescence modulation – JMH597 strain, confirmation; shares compounds with AI-2 QS mod; Vibrio harveyi JMH597 AI-2 quorum sensing luminescence, 9 h; luxN and CqsS knockout, AI-2 only; inhibition, % at 7.5 µM; 750 compounds, 97% hits; AID 2736;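 active = every replicate shows more than 75% inhibition of signal versus neutral control wells; inconclusive = half to three quarters of replicates exceed 75% inhibition; inactive = fewer than half of replicates exceed 75% inhibition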
Numbers without * were called inactive; ? = inconclusive; . = no result shown. Compounds with a hit are over-represented: about 3.4% of the library has one in this group of screens.

SMILES	SMARCA2 act	PG9 Ab binder	HSF1 inh	HSP90 refold inh	AI-2 QS mod	GAA850 FXN act	JMH597 growth rt	BB721 lum counter	BB721 growth	AI-2 QS JMH597
Cn1nc(C(F)(F)F)c2cc(NC(=O)OCc3ccc(F)cc3)sc21	-3	-2	6	2	-93*	0	13	99*	40	98*
Cc1cccc(CC2CC(=O)N(c3nc4ccccc4s3)C2=O)c1 (stereo not drawn)	1	0	12	-2	12	3	.	.	.	.
Fc1ccc(CSc2nnc(-c3cccs3)o2)cc1	0	-2	30	-1	-89*	6	13	97*	9	97*
O=C(NN=Cc1ccco1)C(=O)Nc1cccc(C(F)(F)F)c1	-1	-1	.	.	.	.	.	.	.	.
Cc1sc2nc(COC(=O)CNC(=O)c3cc(F)ccc3F)[nH]c(=O)c2c1C	-3	.	.	.	.	.	.	.	.	.
CC(C)c1ccc(NC(=O)CSc2nc3ncccc3[nH]2)cc1	-2	3	14	-1	-83*	2	25	93*	18	95*
Cc1ccc(Oc2ccc(NC(=O)CSc3n[nH]c(N)n3)cc2)cc1	0	-1	3	3	-94*	1	-3	95*	-8	98*
COc1ccc(NC(=O)c2cccnc2)c(OC)c1	-1	1	-3	-3	15	1	.	.	.	.
COC(=O)/C=C/C(=O)Nc1ccc(O)c(Cl)c1	2	0	4	-4	-93*	4	22	96*	42	95*
COc1ccc2[nH]c(=O)c(C(c3nnnn3C3CCCCC3)N3CCN(C)CC3)cc2c1 (stereo not drawn)	-4	2	0	4	11	-1	.	.	.	.
O=C(Nc1ccccc1)C1=C[C@H](C2CCCCC2)C[C@H](OCCCCO)O1	-1	1	-39	.	15	0	.	.	.	.
CCOC(=O)C1=CCC(c2ccc([N+](=O)[O-])cc2)N(S(=O)(=O)c2ccc(C)cc2)C1 (stereo not drawn)	-1	0	.	.	.	.	.	.	.	.
O=C(NCc1ccccc1)OCCN1C(=O)CCC12CCCCC2	1	.	.	.	.	.	.	.	.	.
COC(=O)[C@]12C[C@H](CC(=O)N3CCOCC3)C(=O)N(Cc3ccc(Cl)cc3Cl)C1=C[C@H](C(C)(C)C)O[C@@H]2C	-4	.	.	.	.	.	.	.	.	.
Cc1cc(C(=O)NNC(=O)c2ccc(S(=O)(=O)N(C)C)cc2)c(C)o1	0	-1	-4	-1	-84*	2	12	88*	12	93*
CCCCOCC1CN(CCCC)S(=O)(=O)c2c(NCc3cc(OC)c(OC)c(OC)c3)cccc2O1 (stereo not drawn)	-3	1	.	.	.	.	.	.	.	.
O=C(CN1C(=O)c2ccccc2S1(=O)=O)Nc1ccc(S(=O)(=O)N2CCCCC2)cc1	-2	0	3	1	-85*	1	42	96*	39	98*
COc1ccc(NC(=O)C2CSC(C)(C)N2C=O)cc1 (stereo not drawn)	-1	0	1	0	-89*	3	12	96*	1	97*
O=S(=O)(c1ccc(Br)s1)n1cccn1	5	-2	-7	0	-91*	2	18	98*	-30	100*
O=C(Cc1c[nH]c2ccccc12)Nc1ccc(Nc2cccnc2)c(-c2ccc(Cl)c(Cl)c2)c1	-2	0	.	.	.	.	.	.	.	.
COc1cccc(C2NC(=S)NC(C)=C2C(C)=O)c1 (stereo not drawn)	1	-1	.	.	.	.	.	.	.	.
O=S(=O)(c1ccc2ccccc2c1)N1CCN(C(=S)Nc2ccccc2F)CC1	5	-3	6	-1	-97*	0	25	100*	-25	100*
CCN(c1ccc(NC(=O)CN2C(=O)NC3(CCOc4ccccc43)C2=O)cc1)C(C)C (stereo not drawn)	-1	-1	2	1	-82*	-1	-16	?	-9	90*
CCNc1sc(C(=O)c2cccs2)c(N)c1-c1nc2ccccc2s1	-2	-1	11	-2	19	2	.	.	.	.
Cc1cccc(-c2noc(CNC(=O)c3ccco3)n2)c1	-4	-2	5	1	-94*	3	8	99*	29	99*
SMILES	SMARCA2 act	PG9 Ab binder	HSF1 inh	HSP90 refold inh	AI-2 QS mod	GAA850 FXN act	JMH597 growth rt	BB721 lum counter	BB721 growth	AI-2 QS JMH597
COc1cc(/C=N/NC(=O)Nc2cccc3nsnc23)cc(OC)c1OC	0	0	-34	2	16	0	.	.	.	.
CC(C)CN=c1cc(-c2ccccc2)oc2ccc(Cl)cc12	5	1	48	-3	16	6	.	.	.	.
COc1ccc(C(=O)Nc2ccccc2C(=O)N/N=C/c2ccco2)cc1	5	-1	-21	9	19	7	.	.	.	.
CC(C)CN1CCC(CN2C(=S)NC[C@@H]2Cc2ccccc2)CC1	-1	-1	.	.	.	.	.	.	.	.
CC(C)CN1C(=O)C[C@@]2(C(=O)N(C)c3ccc(NS(=O)(=O)C4CCCCC4)cc32)C1c1ccccc1 (stereo partly drawn)	-2	.	.	.	.	.	.	.	.	.
COc1ccc(Cc2nc(-c3ccc(Cl)cc3)no2)cc1	5	-1	12	-2	-88*	2	10	97*	-5	98*
O=C(NCCOc1ccccc1)c1cc2ccccc2o1	5	-1	32	4	-82*	1	7	87*	-7	92*
COc1ccc(CNC(=O)Nc2ccc(C)cc2)cc1	2	0	5	-2	-79*	-1	0	88*	-14	92*
Cc1ccc2sc(NC(=O)CN3C(=O)c4ccccc4C3=O)nc2c1C	-2	-3	-4	3	-95*	-1	-29	95*	-44	97*
O=C(COC(=O)c1ccccc1C(=O)c1ccc(Cl)cc1)NCCc1ccccc1	-2	-2	2	-1	18	2	.	.	.	.
CN(C)S(=O)(=O)c1ccc(C(=O)OCCc2ccccc2)cc1	2	0	11	-3	-92*	2	3	96*	18	98*
Cc1cc(N2CCN(CC(C)(C)O)C[C@H]2C)ccc1N1CCN(Cc2ccccc2)[C@@H](C)C1	0	-1	.	.	.	.	.	.	.	.
N#C/C(=C\c1ccc(Cl)c([N+](=O)[O-])c1)c1ccccn1	1	-3	14	1	21	0	.	.	.	.
Cc1cc(C)cc(N=c2c([N+](=O)[O-])nn(-c3ccc4c(c3)OCCO4)n2O)c1	-6	-1	-6	4	19	-1	.	.	.	.
O=C(CNc1ccc(Br)cc1)c1ccc(O)cc1	2	-2	14	0	-82*	0	-13	90*	-42	93*
